Results on seven molecules are retold here after PubChem BioAssay (EPA / NIEHS).

A short description of test [1]: CEETOX_H295R_TESTO: CeeTox H295R High-throughput Steroidogenesis Assay for Testosterone (TESTO) (AID 2283457).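 On AC50: cells exposed to chemicals for 48 h before medium collection.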 Conditions: actives raise or lower the signal. An outline of the steps: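 Readout: testosterone quantified by HPLC-MS/MS (C18, ESI positive) after MTBE liquid-liquid extraction of culture medium. Cells were H295R, 48 h chemical exposure per OECD 456 with modifications. Gain or loss of signal fitted relative to DMSO.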

Read-out in test [2]: Cyclin D2 (CCND2), CCND2 (gene 894)
Put plainly: LTEA_HepaRG_CCND2: Life Technologies and Expression Analysis (LTEA) Assay for Cyclin D2 (CCND2) using HepaRG (AID 2283449). The note with it: mRNA level, 48 h; actives raise or lower the signal. An outline of the steps: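 CCND2 transcript levels, quantified by qRT-PCR and normalised to three housekeeping genes, were fitted bidirectionally against 0.5% DMSO. HepaRG cultures were dosed 48 h in duplicate with an 8-point half-log series up to 100 uM.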

Read-out in test [3]: Cyclin Dependent Kinase Inhibitor 1A (CDKN1A), CDKN1A (gene 1026)
The test is described as follows: LTEA_HepaRG_CDKN1A: Life Technologies and Expression Analysis (LTEA) Assay for Cyclin Dependent Kinase Inhibitor 1A (CDKN1A) using HepaRG (AID 2283450). The note with it: mRNA level, 48 h; actives raise or lower the signal. An outline of the steps: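 HepaRG, 48 h dosing, 8-pt half-log series from 100 uM top, 0.5% DMSO vehicle, duplicates. Readout: TaqMan qRT-PCR of CDKN1A transcript, housekeeping-normalized (ACTB, GAPDH, POLR2A). Up/down curve fit relative to DMSO.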

Read-out in test [4]: Cyclin D1 (CCND1), CCND1 (gene 595)
Put plainly: LTEA_HepaRG_CCND1: Life Technologies and Expression Analysis (LTEA) Assay for Cyclin D1 (CCND1) using HepaRG (AID 2283451). Conditions: mRNA level, 48 h; actives raise or lower the signal. An outline of the steps:
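qRT-PCR (Fluidigm 96.96 array) read-out of transcript level, housekeeping-normalized (ACTB/GAPDH/POLR2A). HepaRG cells, 48 h chemical exposure, 8-point half-log series from 100 uM, 0.5% DMSO vehicle; gain or loss relative to DMSO baseline.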

Read-out in test [5]: catalase (CAT), CAT (gene 847)
Put plainly: LTEA_HepaRG_CAT: Life Technologies and Expression Analysis (LTEA) Assay for catalase (CAT) using HepaRG (AID 2283452). Conditions: mRNA level, 48 h; actives raise or lower the signal. The gist of the method:
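Expression of CAT was quantified by TaqMan qRT-PCR with ACTB/GAPDH/POLR2A normalization after 48 h chemical exposure of HepaRG. Eight-point half-log series, top 100 uM, in 0.5% DMSO; gain or loss fitted against vehicle.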

Read-out in test [6]: flavin-containing dimethylaniline monooxygenases 3 (FMO3), FMO3 (gene 2328)
Put plainly: LTEA_HepaRG_FMO3: Life Technologies and Expression Analysis (LTEA) Assay for flavin-containing dimethylaniline monooxygenases 3 (FMO3) using HepaRG (AID 2283453). Conditions: mRNA level, 48 h; actives raise or lower the signal. An outline of the steps:
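FMO3 transcript quantified by TaqMan qRT-PCR against three housekeeping genes after 48 h chemical exposure of HepaRG cells. Eight-point half-log series, top 100 uM, 0.5% DMSO vehicle; phenobarbital 1mM induction control; up- or down-regulation fitted.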

Read-out in test [7]: Cytochrome P450 (CYP1A1), CYP1A1 (gene 1543)
The test is described as follows: LTEA_HepaRG_CYP1A1: Life Technologies and Expression Analysis (LTEA) Assay for Cytochrome P450 (CYP1A1) using HepaRG (AID 2283454). Conditions: mRNA level, 48 h; actives raise or lower the signal. The gist of the method:
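qRT-PCR read-out: CYP1A1 transcript normalized to three housekeeping genes, fitted bidirectionally against 0.5% DMSO vehicle baseline. Human HepaRG cells, 48 h chemical exposure, 8-point half-log series topping at 100 uM.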

Read-out in test [8]: CFLAR gene, CFLAR (gene 8837)
The test is described as follows: LTEA_HepaRG_CFLAR: Life Technologies and Expression Analysis (LTEA) Assay for CFLAR gene using HepaRG (AID 2283455). The note with it: mRNA level, 48 h; actives raise or lower the signal. An outline of the steps:
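Transcript level by qRT-PCR (normalized to ACTB, GAPDH and POLR2A) after 48 h chemical exposure of HepaRG cells, top concentration 100 uM with half-log steps, 0.5% DMSO vehicle, duplicates; fitted bidirectionally against DMSO baseline.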

Read-out in test [9]: Forkhead box O1 (FOXO1), FOXO1 (gene 2308)
The test is described as follows: LTEA_HepaRG_FOXO1: Life Technologies and Expression Analysis (LTEA) Assay for Forkhead box O1 (FOXO1) using HepaRG (AID 2283456). The note with it: mRNA level, 48 h; actives raise or lower the signal. An outline of the steps: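 FOXO1 transcript quantified by qRT-PCR after 48 h chemical exposure (top 100 uM, half-log steps, 0.5% DMSO) of HepaRG cells, housekeeping-normalized (ACTB/GAPDH/POLR2A). Changes fitted in both directions relative to vehicle.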

Read-out in test [10]: growth arrest and DNA damage 45 (GADD45A), GADD45A (gene 1647)
Put plainly: LTEA_HepaRG_GADD45A: Life Technologies and Expression Analysis (LTEA) Assay for growth arrest and DNA damage 45 (GADD45A) using HepaRG (AID 2283458). Conditions: mRNA level, 48 h; actives raise or lower the signal. An outline of the steps:
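GADD45A expression was measured by TaqMan qRT-PCR against three housekeeping genes (ACTB, GAPDH, POLR2A) after 48 h treatment of HepaRG cells. Eight-point half-log series up to 100 uM in 0.5% DMSO, run in duplicate.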

Read-out in test [11]: Forkhead box O3 (FOXO3), FOXO3 (gene 2309)
Put plainly: LTEA_HepaRG_FOXO3: Life Technologies and Expression Analysis (LTEA) Assay for Forkhead box O3 (FOXO3) using HepaRG (AID 2283459). The note with it: mRNA level, 48 h; actives raise or lower the signal. The gist of the method:
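FOXO3 transcript measured by qRT-PCR (normalized to ACTB, GAPDH, POLR2A) after 48 h exposure of HepaRG cells in serum-free induction medium. Duplicates, eight half-log concentrations up to 100 uM, 0.5% DMSO; gain or loss fitted against DMSO.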

Read-out in test [12]: ABC Transporter (ABCB1), ABCB1 (gene 5243)
Put plainly: LTEA_HepaRG_ABCB1: Life Technologies and Expression Analysis (LTEA) Assay for ABC Transporter (ABCB1) using HepaRG (AID 2283460). Conditions: mRNA level, 48 h; actives raise or lower the signal. An outline of the steps:
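ABCB1 transcript level measured by TaqMan qRT-PCR against three housekeeping genes after 48 h chemical exposure of differentiated HepaRG cells. Top concentration 100 uM, half-log steps, eight points, 0.5% DMSO vehicle; bidirectional fit relative to DMSO.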

Read-out in test [13]: growth arrest and DNA damage 45 (GADD45B), GADD45B (gene 4616)
The test is described as follows: LTEA_HepaRG_GADD45B: Life Technologies and Expression Analysis (LTEA) Assay for growth arrest and DNA damage 45 (GADD45B) using HepaRG (AID 2283461). Conditions: mRNA level, 48 h; actives raise or lower the signal. An outline of the steps:
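qRT-PCR read-out (Fluidigm TaqMan, housekeeping-normalized) of mRNA change in human HepaRG cells after 48 h chemical exposure; 8-point curve, top 100 uM, half-log steps, 0.5% DMSO vehicle; gain or loss fitted relative to DMSO baseline.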

Read-out in test [14]: ABC Transporter (ABCC3), ABCC3 (gene 8714)
The test is described as follows: LTEA_HepaRG_ABCC3: Life Technologies and Expression Analysis (LTEA) Assay for ABC Transporter (ABCC3) using HepaRG (AID 2283462). Conditions: mRNA level, 48 h; actives raise or lower the signal. An outline of the steps:
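qRT-PCR read-out of ABCC3 transcript, normalized to three housekeeping genes (ACTB, GAPDH, POLR2A), after 48 h chemical exposure of human HepaRG cells. Eight half-log concentrations, highest 100 uM, in 0.5% DMSO; gain or loss fitted relative to DMSO baseline.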

Read-out in test [15]: ABC Transporter (ABCB11), ABCB11 (gene 8647)
The test is described as follows: LTEA_HepaRG_ABCB11: Life Technologies and Expression Analysis (LTEA) Assay for ABC Transporter (ABCB11) using HepaRG (AID 2283463). Conditions: mRNA level, 48 h; actives raise or lower the signal. An outline of the steps: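 ABCB11 transcript levels quantified by TaqMan qRT-PCR against three housekeeping genes after 48 h chemical exposure of HepaRG cultures. Concentrations up to 100 uM in half-log steps, 0.5% DMSO vehicle; both induction and suppression scored.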

Read-out in test [16]: ABC Transporter (ABCC2), ABCC2 (gene 1244)
The test is described as follows: LTEA_HepaRG_ABCC2: Life Technologies and Expression Analysis (LTEA) Assay for ABC Transporter (ABCC2) using HepaRG (AID 2283464). The note with it: mRNA level, 48 h; actives raise or lower the signal. The gist of the method: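 qRT-PCR (TaqMan, Fluidigm array) read-out of ABCC2 mRNA, normalized to three housekeeping genes. Differentiated HepaRG cells were treated 48 h in serum-free induction medium with 8-point half-log series from 100 uM in 0.5% DMSO; curves fitted bidirectionally relative to DMSO.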

Read-out in test [17]: Broad substrate specificity ATP-binding cassette transporter ABCG2 (Homo sapiens) (UniProt Q9UNQ0)
Put plainly: LTEA_HepaRG_ABCG2: Life Technologies and Expression Analysis (LTEA) Assay for ABC Transporter (ABCG2) using HepaRG (AID 2283465). Conditions: mRNA level, 48 h; actives raise or lower the signal. The gist of the method:
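ABCG2 transcript was quantified by TaqMan qRT-PCR against three housekeeping genes in HepaRG cells. Cells were treated in duplicate for 48 h across an 8-point half-log series up to 100 uM, with 0.5% DMSO vehicle. Gain or loss versus DMSO was fit.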

Read-out in test [18]: ATP-citrate lyase (ACLY), ACLY (gene 47)
Put plainly: LTEA_HepaRG_ACLY: Life Technologies and Expression Analysis (LTEA) Assay for ATP-citrate lyase (ACLY) using HepaRG (AID 2283466). Conditions: mRNA level, 48 h; actives raise or lower the signal. The gist of the method: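 ACLY mRNA quantified by qRT-PCR on Fluidigm arrays against three housekeeping genes, after 48 h chemical treatment of HepaRG cells (top concentration 100 uM, half-log steps, 0.5% DMSO vehicle). Up- or down-regulation fitted relative to DMSO.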

Read-out in test [19]: Peroxisomal acyl-coenzyme A oxidase 1 (ACOX1) gene, ACOX1 (gene 51)
The test is described as follows: LTEA_HepaRG_ACOX1: Life Technologies and Expression Analysis (LTEA) Assay for Peroxisomal acyl-coenzyme A oxidase 1 (ACOX1) gene using HepaRG (AID 2283467). Conditions: mRNA level, 48 h; actives raise or lower the signal. An outline of the steps:
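ACOX1 transcript levels were quantified by TaqMan qRT-PCR against three housekeeping genes after 48 h chemical exposure of differentiated human HepaRG cells. Exposure used eight half-log steps topping at 100 uM, 0.5% DMSO vehicle, in duplicate. Bidirectional curve fits were made relative to DMSO.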

Read-out in test [20]: Alkaline Phosphatase, Placental (ALPP) gene, ALPP (gene 250)
Put plainly: LTEA_HepaRG_ALPP: Life Technologies and Expression Analysis (LTEA) Assay for Alkaline Phosphatase, Placental (ALPP) gene using HepaRG (AID 2283468). Conditions: mRNA level, 48 h; actives raise or lower the signal. The gist of the method:
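qRT-PCR readout of ALPP mRNA (Fluidigm TaqMan), normalized to ACTB/GAPDH/POLR2A, after 48 h chemical exposure of HepaRG cells; 8-point half-log series, top 100 uM, 0.5% DMSO vehicle. Bidirectional curve fit versus DMSO baseline.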

The source made the active and inactive calls. How the source made its calls: active means hit-call score of the fitted dose curve at least 0.9, where 1 is the maximum; inactive means score below 0.9.

Broad substrate specificity ATP-binding cassette transporter ABCG2 (Homo sapiens), sequence (Q9UNQ0 whole entry, looked up): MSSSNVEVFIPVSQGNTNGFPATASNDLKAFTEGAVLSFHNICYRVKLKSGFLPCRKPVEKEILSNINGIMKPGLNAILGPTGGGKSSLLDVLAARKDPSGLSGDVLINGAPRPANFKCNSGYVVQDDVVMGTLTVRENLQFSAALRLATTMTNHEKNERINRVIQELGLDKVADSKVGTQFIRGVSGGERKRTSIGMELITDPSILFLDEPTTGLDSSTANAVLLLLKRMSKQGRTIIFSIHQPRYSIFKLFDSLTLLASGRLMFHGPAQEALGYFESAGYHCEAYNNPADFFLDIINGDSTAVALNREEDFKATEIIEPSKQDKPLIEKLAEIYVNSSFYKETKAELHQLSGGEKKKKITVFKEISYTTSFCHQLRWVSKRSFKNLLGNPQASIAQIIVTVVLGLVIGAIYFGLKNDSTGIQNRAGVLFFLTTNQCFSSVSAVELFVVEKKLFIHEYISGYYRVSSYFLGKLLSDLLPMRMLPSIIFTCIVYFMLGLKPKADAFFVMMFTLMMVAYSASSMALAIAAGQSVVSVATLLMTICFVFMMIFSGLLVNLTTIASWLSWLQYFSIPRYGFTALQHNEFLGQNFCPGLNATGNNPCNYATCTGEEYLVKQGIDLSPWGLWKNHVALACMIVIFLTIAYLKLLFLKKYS

As for `CC1(C)[C@H](C(=O)OCc2cccc(Oc3ccccc3)c2)[C@@H]1C=C(Cl)Cl`, in [1], the result was inactive.

On to `Nc1cc([N+](=O)[O-])ccc1Cl`, for which the molecule was called inactive in [1].

`O=C(O)c1ccc([N+](=O)[O-])cc1`: the molecule was classed as inactive in test [2], in [3], in test [4], in test [5], in test [6] and in test [7]. Further, the outcome in test [8], in test [9], in [10], in test [11], in test [12] and in [13] was inactive. For the same molecule, the call in test [14], in [15], in [16], in test [17], in [18] and in [19] was inactive. Moreover, the molecule was classed as inactive in [20].

Take `COc1cc2ncnc(Nc3cccc(Cl)c3)c2cc1OC`: in test [1], the call was inactive.

On to `C=CC(C)(C)O`, for which, in [1], the molecule was called inactive.

On to `O=c1cc(-c2ccccc2)oc2cc(O)cc(O)c12`, for which, in test [1], the AC50 was 5610 nM (active).

For the molecule `O=C(O)C[C@H](O)C[C@H](O)/C=C/c1c(C2CC2)nc2ccccc2c1-c1ccc(F)cc1`, the AC50 in [1] is 87.1 nM (active).
